From the supplement of paper PMC10127200
Counter-ions that a name gives are not always drawn.

Key:
Test in all cases: Euclidean distance of Cell Painting phenotypic profile (signed KS, 77 features) to DMSO centroid (dimensionless distance); 5 or 10 uM (library dependent); higher = stronger phenotypic change vs DMSO (phenoactivity)
Settings in all cases: 48 h
786-O = system: 786-O
Procedure, shortened: (§1)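 Five cancer lines and a healthy fibroblast line received library compounds at 10 or 5 uM (library-dependent, 0.1% DMSO final) for 48 h. Stained cells were imaged confocally at 20X (9 fields/well). Harmony extracted 77 features, each scored as a signed Kolmogorov-Smirnov statistic against same-plate vehicle wells. Profiles were plate-position corrected, correlation-weighted and replicate-averaged at the top dose. Phenoactivity is the Euclidean distance from each profile to the median vehicle profile.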

A549 = system: A549
Procedure, shortened: as §1

DU145 = system: DU145
Procedure, shortened: as §1

FB = system: FB
Procedure, shortened: as §1

HEPG2 = system: HEPG2
Procedure, shortened: as §1

OVCAR4 = system: OVCAR4
Procedure, shortened: as §1

Structure (SMILES) | Euclidean distance (786-O) | Euclidean distance (A549) | Euclidean distance (DU145) | Euclidean distance (FB) | Euclidean distance (HEPG2) | Euclidean distance (OVCAR4)
CC(C)(O)CNc1nc(Nc2ccnc(C(F)(F)F)c2)nc(-c2cccc(C(F)(F)F)n2)n1 [Enasidenib (AG-221)] | 1.17 | 0.727 | 1.69 | 1.4 | 1.82 | 1
C1CNCCN1 [Piperazine] | 1.04 | 1.08 | 0.846 | 1.09 | 0.402 | 1.67
Nc1nccs1 [Aminothiazole] | 0.905 | 1.79 | 2.14 | 1.92 | 0.971 | 1.9
COc1cc(OC)c(NC(=O)Nc2cc(C)on2)cc1Cl | 0.922 | 0.813 | 1.16 | 0.91 | 0.834 | 1.52
COc1cc2c(cc1OC)[C@@H]1Cc3ccc(OC)c(OC)c3CN1CC2 [Rotundine] | 1.84 | 0.769 | 1.07 | 1.26 | 0.595 | 1.2
NC(=N\CCCCCC/N=C(N)/N=C(\N)Nc1ccc(Cl)cc1)/N=C(\N)Nc1ccc(Cl)cc1 [Chlorhexidine diacetate] | 2.69 | 4.3 | 3.46 | 2.04 | 3.03 | 3.25
COc1cc(Nc2ncc(F)c(Nc3ccc4c(n3)NC(=O)C(C)(C)O4)n2)cc(OC)c1OC | 1.65 | 3.73 | 2.9 | 3.35 | 1.78 | 2.24
CC(C)N1CCN(c2ccc(Nc3ncc4cc5n(c4n3)C3(CCCCC3)CNC5=O)nc2)CC1 | 3.19 | 1.63 | 2.41 | 3.71 | 2.1 | 2.34
CCCC(C)NC(=O)c1ccc(Cl)c(Cl)c1 (stereo unspecified) | 0.75 | 0.663 | 0.911 | 1.24 | 0.75 | 0.568
CCN1CCN(Cc2ccc(Nc3ncc(F)c(-c4cc(F)c5nc(C)n(C(C)C)c5c4)n3)nc2)CC1 [Abemaciclib] | 4.11 | 4.37 | 3.65 | 4.04 | 3.81 | 3.89
Nc1ccc(C(=O)O)c(O)c1 [Sodium 4-Aminosalicylate] | 1.34 | 2.62 | 1.27 | 2.47 | 1.02 | 1.43
O=C(Nc1ccccc1)N1CCN(c2nc(-c3ccccc3)ns2)CC1 | 0.718 | 0.932 | 0.9 | 1.03 | 1.34 | 1.08
C[C@@H](CN1CC(=O)NC(=O)C1)N1CC(=O)NC(=O)C1 [Dexrazoxane HCl (ICRF-187. ADR-529)] | 1.38 | 1.71 | 1.21 | 1.96 | 1.47 | 1.89
O=C1CC[C@H](N2Cc3c(OCc4ccc(CN5CCOCC5)cc4)cccc3C2=O)C(=O)N1 [Iberdomide(CC220)] | 1.05 | 1.02 | 0.711 | 1.32 | 1.24 | 0.967
CC(NCCC(c1ccccc1)c1ccccc1)c1ccccc1 (stereo unspecified) [Fendiline hydrochloride] | 1.96 | 2.16 | 1.45 | 1.24 | 2.42 | 1.41
CCC(CC)(NC(=O)C(C)C)C(=O)N[C@@H](CCCN=C(N)N)C(=O)NC1(C(=O)NC(c2ccc(F)cc2)c2ccc(F)cc2)CCCC1 | 0.761 | 0.796 | 1.14 | 0.736 | 0.712 | 0.893
CN1CCN(c2cc3c(cc2F)c(=O)c(C(=O)O)cn3-c2ccc(F)cc2)CC1 [Difloxacin hydrochloride] | 1.51 | 0.685 | 0.906 | 1.1 | 0.824 | 1.17
Cn1nnc(-c2ccc(-c3ccc(N4C[C@H](CO)OC4=O)cc3F)cn2)n1 [Tedizolid] | 1.38 | 1.13 | 0.583 | 0.908 | 1 | 1.01
COc1ccc(/C=C\c2cc(OC)c(OC)c(OC)c2)cc1O [Combretastatin A4] | 3.46 | 3.33 | 3.91 | 2.81 | 4.14 | 2.83
CC(=O)Nc1ccc(C(=O)Nc2ccccc2N)cc1 [CI994 (Tacedinaline)] | 1.29 | 1.67 | 1.56 | 2.76 | 1.83 | 1.94
Cc1ccc(/C=C2/C(=O)C3(C)CCC2C3(C)C)cc1 (stereo unspecified) [4-Methylbenzylidene camphor] | 1.01 | 1.2 | 0.926 | 0.895 | 0.613 | 1.22
Cc1nc(C)c(Cl)c(O)c1Cl [Clopidol] | 0.853 | 1.1 | 0.432 | 1.15 | 0.83 | 1.61
CCN(CC)CCOCCOC(=O)C1(c2ccccc2)CCCC1 [Pentoxyverine Citrate] | 0.795 | 0.55 | 0.661 | 0.588 | 0.353 | 0.939
Oc1ccc(Cl)c2cccnc12 [Cloxiquine] | 1.62 | 2.13 | 1.92 | 2.66 | 1.62 | 1.97
c1ccc2c(Oc3nc(Nc4ccc(N5CCOCC5)cc4)c4ncn(C5CCCCC5)c4n3)cccc2c1 [Purmorphamine] | 1.93 | 1.81 | 0.922 | 0.758 | 1.17 | 1.94
CNC(=O)c1cnn(-c2nc(N)c3ncn([C@@H]4O[C@H](CO)[C@@H](O)[C@H]4O)c3n2)c1 [Regadenoson] | 0.517 | 0.628 | 0.867 | 1.43 | 1.32 | 0.995

Structure (SMILES) | Euclidean distance (786-O) | Euclidean distance (A549) | Euclidean distance (DU145) | Euclidean distance (FB) | Euclidean distance (HEPG2) | Euclidean distance (OVCAR4)
O=C(O)C1=CO[C@@H](O[C@@H]2O[C@H](CO)[C@@H](O)[C@H](O)[C@H]2O)[C@@H]2C(CO)=CC[C@H]12 [Geniposidic acid] | 0.817 | 0.758 | 0.684 | 0.819 | 0.985 | 0.756
C[C@H]1C[C@H]2[C@@H]3CCC4=CC(=O)C=C[C@]4(C)[C@@]3(F)[C@@H](O)C[C@]2(C)[C@@]1(O)C(=O)CO [Betamethasone] | 1.28 | 2.01 | 2.37 | 1.68 | 0.663 | 2
O=C1CCc2ccc(OCCCCN3CCN(c4cccc(Cl)c4Cl)CC3)cc2N1 [Aripiprazole] | 1.08 | 0.975 | 0.573 | 0.979 | 0.512 | 1.21
O=C(Nc1ncc(SCCN2CCCC2)s1)[C@]1(c2ccc(S(=O)(=O)C3CC3)cc2)C[C@H]1C1CCCCC1 | 5.07 | 2.38 | 3.02 | 3.03 | 3.45 | 1.44
Nc1ncc2ncn(CC3(OCP(=O)(O)O)CC3)c2n1 [Besifovir] | 1.03 | 0.329 | 1.01 | 1.2 | 0.716 | 0.915
Cc1nc2n(c(=O)c1CCN1CCC(c3noc4cc(F)ccc34)CC1)CCCC2 [Risperidone] | 1.21 | 0.71 | 0.723 | 1.08 | 0.51 | 0.674
Clc1ccc(COC(Cn2ccnc2)c2ccc(Cl)cc2Cl)cc1 (stereo unspecified) [Econazole] | 1.06 | 1.25 | 0.98 | 1.02 | 1.09 | 0.709
C=CCOc1ccccc1OCC(O)CNC(C)C (stereo unspecified) [Oxprenolol HCl] | 0.863 | 0.819 | 1.56 | 1.21 | 0.783 | 0.994
O=C(O)c1ccc(CN2CCC(CN[C@@H]3C[C@H]3c3ccccc3)CC2)cc1 | 1.04 | 1.01 | 0.946 | 1.08 | 1.11 | 1.06
OC(CNCC(O)C1CCc2cc(F)ccc2O1)C1CCc2cc(F)ccc2O1 (stereo unspecified) [Nebivolol] | 1.39 | 1.67 | 0.832 | 1.65 | 2.26 | 1.58
CC(C)(C)NCC(O)c1cc(O)cc(O)c1 (stereo unspecified) [Terbutaline Sulfate] | 1.21 | 0.707 | 0.835 | 1.27 | 0.547 | 0.825
O=C(O)CCCCCCCC(=O)O [Azelaic acid] | 0.8 | 1.26 | 0.798 | 0.728 | 0.834 | 0.801
Cc1csc(-c2nnc(Nc3ccc(Oc4ncccc4-c4ccnc(N)n4)cc3)c3ccccc23)c1 | 3.06 | 3.22 | 2.83 | 2.44 | 2.61 | 3.01
NC(=O)c1cccc2cn(-c3ccc([C@@H]4CCCNC4)cc3)nc12 [Niraparib (MK-4827) tosylate] | 2.41 | 2.21 | 1.59 | 2.49 | 2.86 | 1.92
O=C(O)c1cc(O)c(O)c(O)c1 [Gallic acid] | 1.13 | 0.673 | 0.909 | 1.31 | 0.825 | 0.935
CCN(CC)CC(=O)Nc1c(C)cccc1C [Lidocaine hydrochloride] | 0.709 | 0.8 | 0.919 | 0.862 | 0.656 | 1.35
CC1(C)O[C@H]2CC(=O)OC[C@]23[C@H]2CC[C@@]4(C)[C@H](c5ccoc5)OC(=O)[C@H]5O[C@]54[C@]2(C)C(=O)C[C@@H]13 [Limonin] | 0.804 | 0.714 | 0.885 | 0.843 | 1.05 | 1.05
CCN(CC)CC(=O)Oc1ccc(NC(C)=O)cc1 [Propacetamol hydrochloride] | 1.3 | 0.77 | 1.22 | 0.897 | 1.14 | 1.47
Cn1c(=O)n(-c2ccc(C(C)(C)C#N)cc2)c2c3cc(-c4cnc5ccccc5c4)ccc3ncc21 [BEZ235 (NVP-BEZ235. Dactolisib)] | 3.77 | 3.79 | 1.66 | 2.82 | 0.961 | 4.78
O=c1ccc2cc3ccoc3cc2o1 [Psoralen] | 1.35 | 0.643 | 0.873 | 1.16 | 1.17 | 1.04
CN1CCN(C(=O)c2cc3cc(Cl)ccc3[nH]2)CC1 | 1.14 | 0.827 | 0.611 | 0.998 | 0.507 | 1.17
Cc1[nH]cnc1CN1CCc2c(c3ccccc3n2C)C1=O [Alosetron Hydrochloride] | 1.67 | 0.744 | 0.859 | 0.731 | 0.664 | 1.33
O=C(NCc1ccc(Oc2ccccc2)cc1)c1nc(-c2cc(Br)c(O)c(Br)c2)no1 | 0.904 | 1.1 | 0.858 | 0.788 | 1.55 | 1.21
CCCc1ncc(C[n+]2ccccc2C)c(N)n1 [Amprolium HCl] | 1.47 | 0.883 | 1.08 | 1.27 | 0.679 | 1.39
CCNC(=O)CC[C@H](N)C(=O)O [L-Theanine] | 1.64 | 1.8 | 1.57 | 2.05 | 1.4 | 2.17
